Screens deposited in PubChem by The Scripps Research Institute Molecular Screening Center.
Rows were chosen to be rich in hits. Some 2.7% of all compounds tested hit in one or more screens of this group.
PAFAH1B2 inh: blocks human PAF acetylhydrolase 1b catalytic subunit 2 | AID 492953 | 1.2% of 340,000 active | P68402 | inhibition, % at 3.39 µM | recombinant PAFAH1B2, FP-rhodamine activity probe, fluorescence polarization;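 active means inhibition above the mean of all tested compounds plus 3 SD, cut at about 24% in these data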
TCR-CD3 inh: human TCR-CD3 binding inhibition | TAMRA-labeled TCR probe fluorescence, biochemical | inhibition, % at 9.4 µM | 0.37% of 360,000 active; in the data active means inhibition above about 19%;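 further: recombinant mutant TCR 2C K166C tagged with TAMRA read by polarization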
pPAFAH inh: pPAFAH (human) enzyme inhibition. Q13093. recombinant pPAFAH, FP-rhodamine probe fluorescence polarization. inhibition, % at 3.39 µM. 1.5% of 330,000 active. AID 463082;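 active means inhibition above the mean inhibition across the screen plus 3 SD, cut at about 25% in these data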;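 further: inhibitors block binding of the rhodamine activity-based probe so polarization drops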
Target sequence (Q13093 whole entry, looked up): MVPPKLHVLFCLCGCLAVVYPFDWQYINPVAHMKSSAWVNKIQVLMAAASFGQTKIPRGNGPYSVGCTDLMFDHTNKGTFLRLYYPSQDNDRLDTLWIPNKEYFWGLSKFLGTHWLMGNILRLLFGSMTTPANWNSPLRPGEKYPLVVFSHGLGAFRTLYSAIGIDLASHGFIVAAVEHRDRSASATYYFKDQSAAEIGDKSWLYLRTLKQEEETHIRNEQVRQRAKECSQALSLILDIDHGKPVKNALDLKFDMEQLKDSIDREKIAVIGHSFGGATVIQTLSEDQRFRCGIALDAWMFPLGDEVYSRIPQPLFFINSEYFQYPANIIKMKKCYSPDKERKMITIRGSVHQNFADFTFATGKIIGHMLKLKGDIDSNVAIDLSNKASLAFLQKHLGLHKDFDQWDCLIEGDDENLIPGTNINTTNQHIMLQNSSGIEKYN
PAFAH1B3 FP inh: PAFAH1B3 (human) inhibition. 0.28% of 340,000 active. Q15102. recombinant PAFAH1B3, FP-rhodamine probe, fluorescence polarization. inhibition, % at 3.39 µM;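 active means inhibition above the screen-wide average of all tested compounds plus 3 SD, cut at about 25% in these data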
Target sequence (Q15102 whole entry, looked up): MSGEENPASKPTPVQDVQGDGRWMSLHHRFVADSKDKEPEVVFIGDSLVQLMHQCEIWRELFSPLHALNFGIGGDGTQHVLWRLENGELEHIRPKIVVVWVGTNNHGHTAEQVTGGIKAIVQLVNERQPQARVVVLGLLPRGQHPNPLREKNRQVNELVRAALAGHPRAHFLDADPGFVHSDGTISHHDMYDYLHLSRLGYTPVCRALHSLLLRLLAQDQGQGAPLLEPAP
PAFAH2 inh: inhibitors of human PAFAH2 | Q99487 | recombinant PAFAH2, FP-rhodamine activity probe, fluorescence polarization | inhibition, % at 3.39 µM | 0.99% of 340,000 active | AID 492956;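 active means inhibition above the mean over all tested compounds plus 3 SD, cut at about 30% in these data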;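 further: inhibitors block probe labeling of enzyme so polarization drops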
pPAFAH FP conf: confirmation of human plasma PAF acetylhydrolase (pPAFAH) inhibitors | shares compounds with pPAFAH inh | recombinant pPAFAH, FP-Rh probe fluorescence polarization | inhibition, % at 3.39 µM | 72% of 2,300 active;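 active means mean inhibition of the triplicate above the hit cutoff set for the earlier primary screen, cut at about 25% in these data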
Each line names hits and unclear results; the compound was inactive in the other large screens (follow-up assays come after a bar, where shown).

O=C(COc1ccccc1/C=C1\SC(=O)NC1=O)Nc1ccc(F)cc1	none
CC(C)c1ccc(S(=O)(=O)Nc2ccc(-n3cnnn3)cc2)cc1	none (no result: pPAFAH inh)
Cc1cnc(C(=O)Nc2ccccc2C(=O)N2CCOCC2)cn1	pPAFAH inh 37.4 | pPAFAH FP conf inactive
O=C(O)/C=C/C(=O)Nc1ccc(C(=O)c2ccccc2)cc1	none
O=C(OCc1ccccc1)N1CCC2CC1c1cc(-c3ccc4c(c3)OCO4)ccc12 (stereo unspecified)	none (no result: pPAFAH inh)
O=S1(=O)c2ccccc2N=NN1Cc1ccc(Cl)cc1	none
Nc1ccc2nc(-c3cccnc3)[nH]c2c1	pPAFAH inh 39.5 | pPAFAH FP conf inactive
c1ccc(OCC2CCNCC2)nc1	none
O=C(O)c1ccc2c(c1)C(=O)/C(=C\c1ccco1)C2=O	pPAFAH inh 53.8, PAFAH1B3 FP inh 35.0 | pPAFAH FP conf inactive
CCn1c(=O)c(-c2cc(=O)[nH][nH]2)c(O)c2ccccc21	none
S=c1[nH]nc(-c2ccc(Cl)cc2)n1/N=C/C=C/c1ccco1	pPAFAH inh 39.3 (no result: PAFAH1B2 inh, PAFAH1B3 FP inh, PAFAH2 inh) | pPAFAH FP conf inactive
C=CCSc1nnc(NC(=O)C2CC(=O)N(c3ccc4c(c3)OCCO4)C2)s1 (stereo unspecified)	none
CCOC(=O)C1=C(C)Nc2ccccc2N/C1=N\S(=O)(=O)c1ccccc1	none (no result: pPAFAH inh)
CN(C)c1ccnc(SCc2ccccc2Cl)c1C#N	pPAFAH inh 34.7 | pPAFAH FP conf inactive
O=C(Nc1nc(-c2ccco2)c(-c2ccco2)s1)C1CC(=O)N(c2ccc3c(c2)OCCO3)C1 (stereo unspecified)	pPAFAH inh 46.9 | pPAFAH FP conf 41.2
Cc1c(Cl)cnc(NC(=O)COC(=O)c2cc3c(s2)CCC(C)C3)c1Cl (stereo unspecified)	none
O=C(O)C1Nc2c(Cl)cc(Cl)cc2C2C=CCC12 (stereo unspecified)	PAFAH1B2 inh 36.1, pPAFAH inh 81.1, PAFAH2 inh 82.3 (no result: TCR-CD3 inh) | pPAFAH FP conf 42.8
O=S(=O)(Nc1ccc(N=Nc2ccccc2)cc1)c1ccccc1	pPAFAH inh 67.1 | pPAFAH FP conf 70.3
CCC(C)Sc1nc2c(c(=O)[nH]1)C(c1cccs1)C1=C(CCCC1=O)N2 (stereo unspecified)	pPAFAH inh 38.0 | pPAFAH FP conf inactive
CCOc1ccc(CCNC(=O)COC(=O)/C=C/c2ccc(C)o2)cc1OCC	none
COc1ccc(-c2ccc(-c3nc4c(c(=O)[nH]c(=O)n4Cc4ccccc4)n3C)o2)c([N+](=O)[O-])c1	none
Cc1ccc2nccc(C(=O)N3CCCC(N4CCN(c5ccc(F)cc5)CC4)C3)c2c1 (stereo unspecified)	none
CCOC(=O)c1c(C)[nH]c(C(=O)OCC(=O)Nc2ccc(OCC)cc2)c1C	none
CC(C)(C)OC(=O)N1CCN(C(=O)c2ncn3c2c(=O)[nH]c2ccccc23)CC1	none (no result: PAFAH1B2 inh, pPAFAH inh, PAFAH1B3 FP inh, PAFAH2 inh)
CN1CCN(Cc2cc(=O)oc3cc4c(cc23)CCC4)CC1	pPAFAH inh 36.6 | pPAFAH FP conf inactive
O=C(COC(=O)c1cc2c(s1)CCC2)Nc1ccc(F)cc1	pPAFAH inh 43.6, PAFAH2 inh 86.8 | pPAFAH FP conf 38.0
O=S(=O)(O)c1cccc2c(N=Nc3ccc(O)c4ncccc34)cccc12	PAFAH1B2 inh 40.8, pPAFAH inh 91.9, PAFAH1B3 FP inh 63.8, PAFAH2 inh 65.7 (no result: TCR-CD3 inh) | pPAFAH FP conf 91.4
COc1ccccc1NC(=O)c1ccc2c(c1)CCN2S(C)(=O)=O	none
CC(C)=CCc1c(O)c(CC=C(C)C)c2c(c1O)-c1cc(O)c(O)cc1CC2	pPAFAH inh 76.4 (no result: PAFAH1B2 inh, TCR-CD3 inh, PAFAH1B3 FP inh, PAFAH2 inh) | pPAFAH FP conf 56.2
O=C(O)C1Nc2c(O)cccc2C2C=CCC12 (stereo unspecified)	PAFAH1B2 inh 35.8, TCR-CD3 inh 71.9, pPAFAH inh 87.7, PAFAH1B3 FP inh 39.5, PAFAH2 inh 50.2 | pPAFAH FP conf 42.5
CC(C)COc1ccc(C(=O)NNC(=O)c2ccc(=O)[nH]c2)cc1	none
CN(C)/C=C/C(=O)/C=C/c1ccc(Cl)cc1Cl	pPAFAH inh 37.6 | pPAFAH FP conf inactive
COc1ccc2[nH]c(=O)c(CN(C3CCCCC3)C(c3nnnn3Cc3ccco3)C(C)C)cc2c1 (stereo unspecified)	pPAFAH inh 36.5 (no result: TCR-CD3 inh) | pPAFAH FP conf 27.7
CCCCC1CC(/C(C)=N/NC(N)=O)OC1=O (stereo unspecified)	pPAFAH inh 58.2 | pPAFAH FP conf inactive
CC1=NN(c2ccccc2)C(=O)/C1=C/c1c(O)n(-c2ccc(F)c(Cl)c2)[nH]c1=O	pPAFAH inh 74.7 (no result: PAFAH1B2 inh, TCR-CD3 inh, PAFAH1B3 FP inh, PAFAH2 inh) | pPAFAH FP conf 47.0
Cn1ccc2c(N3CCCC3)cc3c(c21)C1CCC3O1 (stereo unspecified)	none (no result: PAFAH1B2 inh, pPAFAH inh, PAFAH1B3 FP inh, PAFAH2 inh)
C[C@H](c1ccccc1)N1C[C@@H](COCc2ccccc2)Oc2cccc(N3CCCC3)c2S1(=O)=O	none (no result: PAFAH1B2 inh, pPAFAH inh, PAFAH1B3 FP inh, PAFAH2 inh)
Cc1ccccc1N=Nc1ccc(O)c2ncccc12	pPAFAH inh 41.5 | pPAFAH FP conf 36.3
Nc1nc2ncccc2cc1C(=O)NC1CC1	none (no result: PAFAH1B2 inh, pPAFAH inh, PAFAH1B3 FP inh, PAFAH2 inh)
CC(=O)[C@H]1CC[C@@H](c2ccccc2)N(S(=O)(=O)c2ccc(C)cc2)C1	none (no result: PAFAH1B2 inh, pPAFAH inh, PAFAH1B3 FP inh, PAFAH2 inh)
Cc1ccccc1-c1n[nH]c(=S)n1/N=C/C=C/c1ccco1	pPAFAH inh 44.6 | pPAFAH FP conf inactive
Cc1cc(O)c(Oc2cc(C)cc(O)c2O)c(O)c1	pPAFAH inh 39.1 | pPAFAH FP conf inactive
CCSC1=N/C(=C\c2ccc(-c3ccccc3[N+](=O)[O-])o2)C(=O)S1	none
Cc1c(C(=O)N2CCN(C(c3ccccc3)c3ccccc3)CC2)oc2ccccc12	none
COc1ccc(N(CC(=O)Nc2cc(C)ccc2OC)S(=O)(=O)c2c(C)noc2C)cc1	pPAFAH inh 44.7 | pPAFAH FP conf inactive
CN1CCN(C(=O)c2cc3sc4ccccc4c3s2)CC1	pPAFAH inh 52.0 (no result: PAFAH1B2 inh, PAFAH1B3 FP inh, PAFAH2 inh) | pPAFAH FP conf inactive
COc1ccc(S(=O)(=O)N2CCC[C@@H]2C(=O)N2CCC[C@H]2C(=O)NCc2ccncc2)cc1C	none (no result: PAFAH1B2 inh, pPAFAH inh, PAFAH1B3 FP inh, PAFAH2 inh)
O=C(O)C1Nc2c(Cl)cc(Cl)c(Cl)c2C2C=CCC12 (stereo unspecified)	pPAFAH inh 41.0, PAFAH2 inh 54.5 | pPAFAH FP conf 33.2
Cc1nc2cc3c(=O)n(C)cnc3cc2n1Cc1ccccc1	none (no result: PAFAH1B2 inh, pPAFAH inh, PAFAH1B3 FP inh, PAFAH2 inh)
Nc1ccc(C(=O)N/N=C/c2cn(Cc3ccc(F)cc3)c3ccccc23)cc1	none (no result: pPAFAH inh)
CCN(CC)C(=O)C1c2ccccc2Oc2ccccc21	pPAFAH inh 39.4 | pPAFAH FP conf inactive
Cc1ccc(NC(=O)CSc2nnc(-c3ccco3)c(-c3ccco3)n2)cc1	pPAFAH inh 47.6 | pPAFAH FP conf 29.1
CC1(OC(=O)CCc2ccccc2)C(=O)C=C2C=C(c3ccc(C#N)cc3)N(c3ccccc3)C=C2C1=O (stereo unspecified)	none
O=C(Cc1cnn(-c2ccccc2)c1)c1ccc(O)c(O)c1O	pPAFAH inh 72.5 | pPAFAH FP conf 53.9
CC(=O)Nc1cccc2ncccc12	pPAFAH inh 54.9 | pPAFAH FP conf inactive
CC1(C)CC(=NOC(=O)c2ccccc2)CC(C)(C)N1	none (no result: TCR-CD3 inh)
CC(=O)c1cccc(-c2ccc3c(=O)[nH]c(Nc4ccccc4)cc3c2)c1	pPAFAH inh 48.5, PAFAH1B3 FP inh 52.5 | pPAFAH FP conf 27.7
